Activity calls are given as the source filed them.

Experiment [1] can be described thus: E. coli DRC41 culture turbidity changes, primary screen, E. coli filamentation inducer project, strain DRC41, OD650, 48 h (AID 1152).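 Also: E. coli MC1000 strain DRC41 lacking acrAB efflux pump and sulA.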 The conditions noted are these: E. coli DRC41 (acrAB sulA), higher = more signal, called active from +8 up or from −8 down.
Experiment [2] in a line: small-molecule binders of probe aLefty1, primary screen, biochemical, small-molecule microarray, 635/667 nm fluorescence (AID 1153).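 Also: score merges spot fluorescence with signal-to-noise ratio from the scanned slide images.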 The conditions noted are these: higher = more signal.
The nature of experiment [3]: PSAC antagonists in infected red cells, primary screen, cell-based, P. falciparum Indochina, OD700, 1 h (AID 1154). The conditions noted are these: P. falciparum Indochina infected RBC osmotic lysis, higher = more signal, called active from +8 up or from −8 down.
A short description of experiment [4]: PSAC antagonists in infected red cells, primary screen, cell-based, P. falciparum Indochina, OD700, 2 h (AID 1155).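 Also: lysis reports solute entry through the parasite surface anion channel PSAC; channel blockers reduce lysis of infected cells.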 The conditions noted are these: P. falciparum Indochina infected erythrocytes, osmotic lysis OD700; higher = more signal, called active from +8 up or from −8 down.
Experiment [5] in a line: osmotic lysis modulators in infected erythrocytes, primary screen, PSAC antagonist project, cell-based, P. falciparum Indochina, OD700, 3 h (AID 1156). To be noted: higher = more signal, called active from +8 up or from −8 down.
Experiment [6] is described as follows: PSAC antagonists in infected red cells, primary screen, cell-based, P. falciparum Indochina, OD700, 18 h (AID 1157). The conditions noted are these: P. falciparum Indochina infected erythrocytes, osmotic lysis OD700, 18 h; higher = more signal, called active from +8 up or from −8 down.
Experiment [7] is described as follows: modulators of S6 phosphorylation in cells, primary screen, cell-based, A549, cytoblot, luminescence, serum-stimulated (AID 1158).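 Also: serum-stimulated A549 lung adenocarcinoma cells; signal is phosphorylated S6 detected by cytoblot immunostaining with HRP secondary.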 To be noted: A549 phospho-S6 cytoblot, 5 h, higher = more signal.
Experiment [8] addresses NADPH oxidase 2 (Homo sapiens) (UniProt P04839). The experiment can be described thus: NOX2-dependent H2O2 signal modulators, primary screen, NOX inhibitor project, cell-based, HEK293-NOX2, PMA-stimulated, Amplex Red fluorescence (AID 1159). Also: test concentration not given here. The conditions noted are these: 45 min, higher = more signal, called active from +8 up or from −8 down.
The target of experiment [9] is NADPH oxidase 4 (Homo sapiens) (UniProt Q9NPH5). Description: NOX4-dependent H2O2 signal modulators, primary screen, NOX inhibitor project, cell-based, HEK293-NOX4, tetracycline-induced, Amplex Red fluorescence (AID 1160). The conditions noted are these: 45 min, higher = more signal, called active from +8 up or from −8 down.
Sequence of NADPH oxidase 4 (Homo sapiens) (Q9NPH5 whole entry, looked up): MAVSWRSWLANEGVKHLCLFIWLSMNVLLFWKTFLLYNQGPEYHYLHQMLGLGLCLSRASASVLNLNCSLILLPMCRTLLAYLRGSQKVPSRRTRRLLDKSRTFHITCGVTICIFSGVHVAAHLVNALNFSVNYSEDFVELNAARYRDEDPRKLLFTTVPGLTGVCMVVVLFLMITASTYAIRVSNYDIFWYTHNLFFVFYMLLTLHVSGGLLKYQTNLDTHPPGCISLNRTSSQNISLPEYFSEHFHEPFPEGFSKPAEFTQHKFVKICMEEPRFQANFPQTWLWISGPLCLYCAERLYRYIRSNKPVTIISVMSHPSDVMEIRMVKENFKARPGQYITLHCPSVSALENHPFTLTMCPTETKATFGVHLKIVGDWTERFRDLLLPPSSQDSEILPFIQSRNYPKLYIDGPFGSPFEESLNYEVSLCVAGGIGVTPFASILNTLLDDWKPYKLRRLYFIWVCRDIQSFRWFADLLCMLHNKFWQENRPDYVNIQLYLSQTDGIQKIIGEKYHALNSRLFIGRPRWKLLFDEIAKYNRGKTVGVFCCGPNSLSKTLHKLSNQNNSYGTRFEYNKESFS
Experiment [10] has as its target NADPH oxidase 5 (Homo sapiens) (UniProt Q96PH1). Description: NOX5-dependent H2O2 signal modulators, primary screen, NOX inhibitor project, cell-based, HEK293-NOX5, Amplex Red fluorescence (AID 1161). To be noted: HEK293-NOX5, ionomycin, 45 min, higher = more signal.
The nature of experiment [11]: A549 cell viability effects, profiling panel, calcein-AM fluorescence, 48 h, basal (AID 1162). Also: test concentration not given here. The conditions noted are these: higher = more signal.
Experiment [12] can be described thus: adipocyte viability effects, profiling panel, cell-based, 3T3-L1 adipocytes, calcein-AM fluorescence, 48 h, basal (AID 1163). Also: test concentration not given here. The conditions noted are these: 3T3-L1 adipocytes viability, higher = more signal.
The nature of experiment [13]: HepG2 cell viability effects, profiling panel, calcein-AM fluorescence, 48 h, basal (AID 1164). Also: test concentration not given here. To be noted: higher = more signal.
Experiment [14] is described as follows: MM1S cell viability effects, profiling panel, calcein-AM fluorescence, 48 h, basal (AID 1165).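 Also: viability of MM1S multiple myeloma cells under basal unstimulated conditions; test concentration not given here.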 To be noted: higher = more signal.
Experiment [15] can be described thus: basal RPMI8226 viability, no added stimulus, profiling panel, cell-based, calcein-AM fluorescence, 48 h, PK04 Diversity Set (AID 1166).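 Also: cells grown under basal conditions without added stimulus; test concentration not given here.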 The conditions noted are these: RPMI8226 myeloma viability, higher = more signal.
A short description of experiment [16]: basal HepG2 mitochondrial membrane potential changes, profiling panel, cell-based, JC-1 fluorescence, 24 h, 100 nL compound (AID 1167). Also: test concentration not given here. To be noted: higher = more signal.
Experiment [17] can be described thus: basal 3T3-L1 adipocyte mitochondrial potential changes, profiling panel, cell-based, JC-1 fluorescence, 3T3-L1 adipocytes, 24 h, 100 nL compound (AID 1168). Also: test concentration not given here. The conditions noted are these: JC-1 mitochondrial fluorescence, higher = more signal, called active from +8 up or from −8 down.
The nature of experiment [18]: basal RPMI8226 mitochondrial membrane potential changes, profiling panel, cell-based, JC-1 fluorescence, 24 h, 100 nL compound (AID 1169). Also: test concentration not given here. The conditions noted are these: RPMI8226 myeloma, JC-1 mitochondrial potential fluorescence, higher = more signal.
Experiment [19] in a line: basal MM1S mitochondrial membrane potential changes, profiling panel, cell-based, JC-1 fluorescence, 24 h, 100 nL compound (AID 1170). Also: test concentration not given here. The conditions noted are these: higher = more signal.
Experiment [20] can be described thus: A549 lung cancer cell viability effects, profiling panel, resazurin fluorescence, 24 h, PK04 Diversity Set (AID 1171). Also: test concentration not given here. The conditions noted are these: higher = more signal, called active from +8 up or from −8 down.

Sequence of NADPH oxidase 5 (Homo sapiens) (Q96PH1 whole entry, looked up): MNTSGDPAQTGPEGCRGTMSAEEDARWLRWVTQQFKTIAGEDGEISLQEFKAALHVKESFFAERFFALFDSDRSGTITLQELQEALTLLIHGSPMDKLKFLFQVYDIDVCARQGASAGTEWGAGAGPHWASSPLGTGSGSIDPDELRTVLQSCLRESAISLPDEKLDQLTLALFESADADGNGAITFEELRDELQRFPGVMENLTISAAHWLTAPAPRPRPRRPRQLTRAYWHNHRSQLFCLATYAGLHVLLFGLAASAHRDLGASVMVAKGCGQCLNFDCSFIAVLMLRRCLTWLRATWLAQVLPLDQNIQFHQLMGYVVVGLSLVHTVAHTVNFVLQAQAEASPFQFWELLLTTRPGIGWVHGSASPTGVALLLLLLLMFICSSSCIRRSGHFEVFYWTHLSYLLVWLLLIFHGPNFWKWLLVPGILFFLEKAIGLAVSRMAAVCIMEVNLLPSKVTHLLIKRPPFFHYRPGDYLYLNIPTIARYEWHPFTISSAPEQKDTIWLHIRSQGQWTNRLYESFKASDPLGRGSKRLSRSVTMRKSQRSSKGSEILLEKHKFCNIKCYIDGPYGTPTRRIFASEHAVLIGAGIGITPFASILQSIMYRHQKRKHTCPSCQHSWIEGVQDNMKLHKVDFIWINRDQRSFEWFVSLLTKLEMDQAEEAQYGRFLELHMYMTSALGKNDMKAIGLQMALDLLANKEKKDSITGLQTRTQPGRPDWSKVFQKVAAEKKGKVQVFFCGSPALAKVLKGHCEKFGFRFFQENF
Sequence of NADPH oxidase 2 (Homo sapiens) (P04839 whole entry, looked up): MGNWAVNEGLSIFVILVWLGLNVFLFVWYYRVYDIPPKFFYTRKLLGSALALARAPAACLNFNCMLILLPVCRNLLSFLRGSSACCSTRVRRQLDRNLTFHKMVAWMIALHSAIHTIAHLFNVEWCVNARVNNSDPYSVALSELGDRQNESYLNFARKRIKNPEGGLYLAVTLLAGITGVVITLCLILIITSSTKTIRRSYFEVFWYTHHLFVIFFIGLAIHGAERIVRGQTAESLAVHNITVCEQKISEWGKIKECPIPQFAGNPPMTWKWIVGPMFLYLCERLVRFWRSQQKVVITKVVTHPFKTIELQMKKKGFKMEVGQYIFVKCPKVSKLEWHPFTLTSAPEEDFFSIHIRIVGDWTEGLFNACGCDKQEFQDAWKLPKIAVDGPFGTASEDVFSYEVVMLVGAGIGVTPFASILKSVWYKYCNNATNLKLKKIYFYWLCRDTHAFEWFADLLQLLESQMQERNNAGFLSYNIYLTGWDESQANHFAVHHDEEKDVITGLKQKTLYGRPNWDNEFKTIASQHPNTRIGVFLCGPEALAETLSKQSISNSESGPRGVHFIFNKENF

As for `COCC(=C=CC[C@@H](O)c1ccccc1OCCO)C[C@@H](O)c1ccccn1`, the z-score is -0.197 (inactive) in [1]; 8.59 (active) in [3]; 0.801 (inactive) in experiment [4]; 0.502 (inactive) in experiment [5]; 0.577 (inactive) in experiment [6]; -0.456 in experiment [7]. Also, the z-score in experiment [8] is -0.459 (inactive); in experiment [9] it was -1.04 (inactive); in experiment [10] it was -1.31; in experiment [11], 0.0929; in experiment [12], 0.158; in experiment [13], -0.0698. Besides, the z-score in experiment [14] was -0.591; in experiment [15], 0.211; in [16] it was -0.95; in experiment [17], -0.99 (inactive); in experiment [18] it was 0.0537; in experiment [19], -0.952. Further, the z-score in experiment [20] is -0.709 (inactive). In addition, the composite z-score in [2] is 0.235.
In the case of `C=CCOc1ccc([C@@H]2CC=C(C(=O)OCC)[C@H](c3cccc(Br)c3)N2S(=O)(=O)c2ccc(C)cc2)cc1`, the z-score in experiment [1] is 0.251 (inactive); in experiment [3], 0.652 (inactive); in experiment [4], -0.384 (inactive); in experiment [5], -0.864 (inactive); in [6], -2.24 (inactive); in [7] it was 1.11. For the same compound, the z-score in experiment [8] was 0.629 (inactive); in [9], 0.399 (inactive); in experiment [10] it was -0.0171; in [11] it was 0.954; in [12], 0.261; in [13], -0.508. The z-score in [14] is 0.394; in experiment [15], -0.455; in experiment [16], 4.43; in experiment [17] it was 0.392 (inactive); in experiment [18] it was -0.957; in [19] it was -0.0677. For the same compound, in experiment [20], the z-score was -0.924 (inactive). This compound also showed a composite z-score in experiment [2] of -0.012.
With `CO[C@H]1O[C@H](CO)[C@@H](OC(=O)Nc2ccc(C(F)(F)F)cc2)[C@H](OC(=O)Nc2ccccc2)[C@H]1OC(=O)Nc1ccccc1`, the z-score in experiment [1] is -1.41 (inactive); in experiment [3], 4.63 (inactive); in experiment [4] it was 1.22 (inactive); in [5], -2.03 (inactive); in experiment [6], 0.887 (inactive); in experiment [7], 0.121. The z-score in experiment [8] is -5.31 (inactive); in experiment [9], -1.39 (inactive); in [10], -1.85; in experiment [11], -3.56; in experiment [12], 1.96; in [13], -5.2. Further, the z-score in experiment [14] was -3.39; in [15], -4.45; in [16], -1.93; in [17] it was 0.575 (inactive); in experiment [18], -1.27; in experiment [19] it was -1.45. The z-score in experiment [20] was -6.31 (inactive). The compound also had a composite z-score in experiment [2] of 1.14.
`CC(C)CN1C(=O)[C@@]2(Cc3ccccc31)c1ccccc1C(=O)N(Cc1ccccc1)[C@H]2c1ccc(CO)cc1`: the z-score in experiment [1] was -0.731 (inactive); in experiment [3] it was 0.0889 (inactive); in experiment [4] it was -0.719 (inactive); in [5] it was 0.27 (inactive); in experiment [6] it was 0.157 (inactive); in experiment [7] it was 0.148. For the same compound, the z-score in [8] is 0.439 (inactive); in experiment [9] it was -0.348 (inactive); in experiment [10] it was -0.498; in [11], -0.225; in [12], -0.0208; in experiment [13], -0.134. Also, the z-score in [14] is -0.688; in experiment [15] it was -0.152; in [16], -0.529; in experiment [17] it was -0.224 (inactive); in experiment [18], 0.0482; in experiment [19], 1.07. Further, in [20], the z-score is -0.252 (inactive). For the same compound, the composite z-score in [2] is -0.702.
As for `COCCCNC(=O)[C@@H]1c2ccccc2C(=O)N(c2ccc(C)cn2)[C@H]1c1ccc(CO)cc1`, the z-score in experiment [1] is -0.889 (inactive); in experiment [3], 1.21 (inactive); in [4] it was -0.205 (inactive); in [5], 1.74 (inactive); in experiment [6], 0.205 (inactive); in experiment [7] it was -0.112. Further, the z-score in [8] is 0.837 (inactive); in [9], -0.797 (inactive); in experiment [10], -0.00783; in experiment [11], 0.212; in experiment [12], 1.23; in experiment [13], -0.357. Also, the z-score is -1.04 in [14]; -0.57 in experiment [15]; -0.569 in experiment [16]; -0.916 (inactive) in [17]; 0.83 in experiment [18]; 0.484 in experiment [19]. Moreover, the z-score in experiment [20] was -0.708 (inactive). In experiment [2], this compound gave a composite z-score of -0.0984.
`N#Cc1ccc(NN2C(C(O)c3ccccc3)C=CC3C(=O)N(c4ccccc4)C(=O)C32)cc1` (stereo not given): the z-score in experiment [1] was -1.28 (inactive); in experiment [3] it was 9.06 (active); in [4], 0.611 (inactive); in [5], 1.65 (inactive); in experiment [6] it was 0.58 (inactive); in experiment [7], -0.823. Also, the z-score in [8] is -2.08 (inactive); in experiment [9], -5.5 (inactive); in [10] it was -3.44; in [11], -1.14; in experiment [12], -0.173; in [13], 0.216. The z-score is -0.861 in experiment [14]; -0.32 in experiment [15]; -0.782 in experiment [16]; -0.182 (inactive) in [17]; 0.0989 in experiment [18]; 0.976 in experiment [19]. The z-score in [20] is -0.331 (inactive). Also, in experiment [2], the composite z-score stood at 0.0077.
As to `[N-]=[N+]=Nc1ccccc1[C@@H]1OC(c2ccc(OCCCO)cc2)=N[C@]1(CCS(=O)(=O)c1ccccc1)C(=O)NCc1ccccc1`, the z-score was 0.871 (inactive) in experiment [1]; 28 (active) in [3]; 23.5 (active) in [4]; 1.29 (inactive) in experiment [5]; 4.33 (inactive) in experiment [6]; -0.309 in experiment [7]. Moreover, the z-score in experiment [8] was -1.86 (inactive); in [9] it was 0.642 (inactive); in [10], 1.15; in experiment [11], 0.282; in [12], 0.803; in [13], 0.82. The z-score in experiment [14] was -0.723; in [15], -0.185; in [16], 0.136; in experiment [17], 3.88 (inactive); in [18], -1.03; in [19], -0.856. Moreover, the z-score in [20] is -0.725 (inactive). In experiment [2], this compound registered a composite z-score of 1.01.
Regarding `C=C(CCCC)/C(=C/C[C@H](OC(=O)c1ccncc1)c1ccc(CO)o1)c1cc(C(=O)OC)ccc1OC`, the z-score in [1] is -0.432 (inactive); in experiment [3] it was 4.31 (inactive); in [4], 0.756 (inactive); in experiment [5], 2.04 (inactive); in [6] it was 0.332 (inactive); in [7] it was -0.247. Moreover, the z-score in experiment [8] was -0.582 (inactive); in experiment [9], -0.903 (inactive); in [10], -1.57; in experiment [11] it was -0.705; in [12], -0.0954; in [13], -0.677. In addition, the z-score in experiment [14] is -3.18; in experiment [15], -1.04; in experiment [16] it was -0.132; in experiment [17], -0.991 (inactive); in experiment [18], -0.375; in experiment [19], -0.207. Also, the z-score in experiment [20] is -0.401 (inactive). For the same compound, the composite z-score in experiment [2] was found to be 0.178.

Values taken from PubChem BioAssay.
